Only some compounds are listed: those with a hit (about 17% of all), similar ones and a draw of the others.
ATXN viability: reduces viability in counter-screen for ATXN expression inhibitors | S2 cells (HEK-293 line with an ATXN2-luciferase reporter) viability, CellTiter-Fluor protease fluorescence, 24 h | Potency, µM (highest dose often 56.7 µM), usual class: cytotoxic | hit rate 0.49% among 400,000; note: nearly all actives have a fitted effect of over 40% in size
HepG2 tox: kills HepG2 cells in TGF-b inhibitor counter-screen; HepG2 CAGA-GFP viability, ATP luminescence, 18 h; Potency, µM (highest dose often 46.1 µM), usual class: cytotoxic; hit rate 0.76% among 410,000
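CellTiter-Glo luminescence gave cytotoxicity after 18 hours at 37 degrees C. The cells were HepG2 CAGA-GFP in 1% FBS DMEM, stimulated with 500 pg/mL TGF-beta after compound addition. %Activity was normalised to no-cell wells (complete cell-killing) and DMSO (no toxicity), and curves were fitted and classified.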
TGFb SMAD3 inh: TGF-b pathway inhibition | HepG2 CAGA-GFP TGF-b/SMAD3 reporter, GFP fluorescence, 18 h; TGF-beta stimulated, 500 pg/mL final | Potency, µM (series often up to 46.1 µM), usual class: inhibitors | hit rate 1.2% among 410,000 | AID 588855; note: nearly all actives have a fitted effect of over 65% in size
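Inhibition of TGF-beta-driven CAGA-GFP reporter expression in HEPG2 cells is measured by cellular GFP fluorescence after 18 h stimulation with 500 pg/mL recombinant TGF-beta in 1% FBS medium at 37 degrees C.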
TDP1 cell noCPT: qHTS for Inhibitors of human tyrosyl-DNA phosphodiesterase 1 (TDP1): qHTS in cells in absence of CPT | DT40 Tdp1-/- hTDP1 cells, no CPT, ATP luminescence, 48 h | Potency, µM (titrated, usually from 46.2 µM), hits mostly inhibitors | hit rate 15% among 420,000; note: nearly all actives have a fitted effect of over 55% in size
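Camptothecin absent (DMSO only). Human TDP1-complemented DT40 knockout cells, 400 cells/well, 37 °C for minimum 48 hr; ATP measured via CellTiter-Glo, 30 min dark incubation, luminescence.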
TDP1 cell CPT: growth inhibition of DT40 Tdp1-/-;hTDP1 cells with camptothecin (screen for TDP1 inhibitors); chicken DT40 Tdp1-/-;hTDP1 cells + 20 nM CPT, ATP luminescence, 48 h; Potency, µM (top dose mostly 46.2 µM), actives largely listed as inhibitors; hit rate 12% among 420,000; AID 686979; note: nearly all actives have a fitted effect of over 55% in size
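Chicken DT40 Tdp1-/- cells stably complemented with human TDP1 were seeded at 400 cells/well in medium containing 20 nM camptothecin, exposed to pin-transferred compounds, and grown at 37 °C for at least 48 hr. Viability was read as ATP luminescence.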
ATXN2 expr inh: reduces ATXN2 reporter expression in HEK-293 cells | hit rate 0.72% among 360,000 | Potency, µM (highest dose often 57 µM), hits mostly inhibitors | AID 1745845 | HEK-293 ATXN2-luciferase reporter, luminescence, 24 h; note: nearly all actives have a fitted effect of over 55% in size
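ATXN2-luciferase reporter cells (luciferase flanked by upstream and downstream ATXN2 gene portions) were treated 24 h at 37 °C with compounds at up to 57 uM. SteadyGlo luminescence gave expression; GF-AFC fluorescence gave viability.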
Each line names hits and unclear results; the compound was inactive in the other large screens. Calls come from the whole dose curve; as a rule, active = well fitted curve in the direction sought with a large enough effect; inconclusive = small, poorly fitted or top-dose-only effect, or another doubt; inactive = no such curve, though single readings can be large; an effect the other way counts as inactive or inconclusive.

CC[C@H](CO)Oc1cc(NCc2cccc(N)c2)c2ncn(C(C)C)c2c1	TDP1 cell noCPT inconclusive, TDP1 cell CPT 26µM, ATXN2 expr inh inconclusive (no result: ATXN viability, HepG2 tox, TGFb SMAD3 inh)
CC1=C(c2ccc(Cl)cc2)S(=O)(=O)NC1=NCCCN1CCN(c2cc(C)ccc2C)CC1	TDP1 cell noCPT 5.2µM, TDP1 cell CPT 2.6µM (no result: ATXN viability, ATXN2 expr inh)
COc1ccc(-c2csc(NC(=S)NC(=O)/C=C/c3ccco3)n2)cc1OC	ATXN viability inconclusive, TDP1 cell noCPT 4.6µM, TDP1 cell CPT 4.6µM
CC1CCN(S(=O)(=O)c2ccc(Oc3ccc([N+](=O)[O-])cc3)cc2)CC1	TGFb SMAD3 inh inconclusive, TDP1 cell noCPT 16µM, TDP1 cell CPT 16µM
Cc1c(C(=O)NCc2ccccc2)c(-c2ccccc2)nn1-c1ccccc1	TDP1 cell noCPT inconclusive, TDP1 cell CPT 23.1µM
CN(C)CCCNC(=O)c1cc(S(=O)(=O)N2CCOCC2)ccc1F	none
O=C(NNC(=O)c1ccccc1[N+](=O)[O-])c1csc(N2CCOCC2)n1	none
CCOc1ccc(C(=O)NC(=S)Nc2ccccn2)cc1[N+](=O)[O-]	TDP1 cell noCPT inconclusive, TDP1 cell CPT inconclusive
COc1ccc2c(COC(=O)c3n[nH]c4ccccc34)cc(=O)oc2c1	TDP1 cell noCPT 21µM, TDP1 cell CPT inconclusive
O=C(O)Cc1cn(Cc2ccc(F)cc2)c2ccccc12	TGFb SMAD3 inh inconclusive
COCC(=O)Oc1cc(-c2ccc(C)cc2C)c(OC(=O)COC)c(-c2ccc(C)cc2C)c1	HepG2 tox 7.1µM, TGFb SMAD3 inh inconclusive, TDP1 cell noCPT 9.2µM, TDP1 cell CPT 10µM (no result: ATXN2 expr inh)
CS(=O)(=O)N1CCN(c2ccccc2NC(=O)c2ccc(Br)o2)CC1	none
COc1cc(=O)n2c(c1C(=O)NCc1ccsc1)CCN(Cc1nc3ccccc3[nH]1)CC2	none (no result: HepG2 tox, TGFb SMAD3 inh, ATXN2 expr inh)
O=C(N=C1SC2CS(=O)(=O)CC2N1c1ccccc1Cl)C1CCCO1 (stereo unspecified)	none
CC1CN(C(=O)Nc2ccc(C(=O)NCCc3ccccc3Cl)cc2)c2ccccc2S1 (stereo unspecified)	TDP1 cell noCPT 21µM, TDP1 cell CPT 23µM
CCCCn1c(N)c(N(CC(C)C)C(=O)CCN2C(=O)C3CC=CCC3C2=O)c(=O)[nH]c1=O (stereo unspecified)	none (no result: ATXN2 expr inh)
S=C(Nc1ccccc1)Nc1ccc(Br)cn1	TDP1 cell noCPT 3.7µM, TDP1 cell CPT 6.5µM (no result: ATXN2 expr inh)
O=C(NC1CC1)c1ccc(N2CCCCC2)c([N+](=O)[O-])c1	TDP1 cell noCPT inconclusive, TDP1 cell CPT inconclusive
Brc1ccc2c(ccc[n+]2CCc2ccccc2)c1	TDP1 cell noCPT inconclusive, TDP1 cell CPT inconclusive (no result: ATXN viability, ATXN2 expr inh)
Cc1nn(-c2ccccc2)c(-n2cccc2)c1C(=O)NCCc1ccc(Cl)cc1	TGFb SMAD3 inh inconclusive, TDP1 cell noCPT inconclusive, TDP1 cell CPT 20.6µM
COc1ccc(-n2cc(-c3ccccc3)c3c(=O)[nH]cnc32)cc1	none
CC(=O)NC1=C(Nc2ccc(N(C)C)cc2)C(=O)c2ccccc2C1=O	ATXN viability inconclusive, TDP1 cell noCPT inconclusive, TDP1 cell CPT 13µM
C#CCOCCOCCOCCNc1nc(N2CCN(C(=O)[C@H]([C@@H](C)CC)n3cc(CCCN=C(N)N)nn3)CC2)nc(N2CCN(C(=O)[C@H]([C@@H](C)CC)n3cc(CCC(=O)O)nn3)CC2)n1	none
CCN(CC)CCNC(=S)NC(=O)c1cn(-c2ccccc2)nc1-c1ccc(OC)cc1	ATXN viability inconclusive, TDP1 cell noCPT inconclusive, TDP1 cell CPT inconclusive
Cc1ccc(C2c3c(oc4ccccc4c3=O)C(=O)N2c2nnc(C)s2)cc1 (stereo unspecified)	TDP1 cell noCPT 21µM, TDP1 cell CPT 13µM (no result: ATXN viability, ATXN2 expr inh)
CCc1cccc(C)c1NC(=O)Nc1c(Br)cnn1C	ATXN viability inconclusive (no result: ATXN2 expr inh)
CCOC(=O)N1CCC(N(CCOC)C(=O)Nc2ccc(Cl)c(Cl)c2)CC1	TDP1 cell noCPT 10.3µM, TDP1 cell CPT 18.4µM, ATXN2 expr inh inconclusive
CC(C)NC(=S)N/N=C/c1c[nH]c2ccccc12	TDP1 cell noCPT 3.7µM, TDP1 cell CPT 4.6µM
COc1cccc(CNC(=O)c2sc3ncccc3c2-n2c(C)ccc2C)c1OC	ATXN viability inconclusive, TGFb SMAD3 inh inconclusive, TDP1 cell noCPT 13µM, TDP1 cell CPT 10µM, ATXN2 expr inh inconclusive
CSCCC(NC(=O)c1ccc([N+](=O)[O-])cc1Cl)C(=O)OC(C)C(=O)NCc1ccco1 (stereo unspecified)	none
O=C(Nc1ccc(S(=O)(=O)N2CCCC2)cc1)C1CCCCC1	TDP1 cell noCPT inconclusive
CN(C)c1ccc(/C=C/c2cncc3ccccc23)cc1	TDP1 cell noCPT inconclusive, TDP1 cell CPT inconclusive (no result: ATXN viability, ATXN2 expr inh)
CC(=O)C1=CCC(c2ccccc2Cl)N(S(=O)(=O)c2ccc(C)cc2)C1 (stereo unspecified)	ATXN viability inconclusive, TGFb SMAD3 inh inconclusive, TDP1 cell noCPT inconclusive, TDP1 cell CPT inconclusive
Cc1cccc(N(Cc2ccccc2)C(=O)c2cc(S(=O)(=O)N3CCOCC3)ccc2Cl)c1	TGFb SMAD3 inh inconclusive, TDP1 cell noCPT 15µM, TDP1 cell CPT 15µM
CCCCCC(=O)NNC(=S)NC(=O)c1ccccc1[N+](=O)[O-]	TDP1 cell noCPT inconclusive, TDP1 cell CPT inconclusive (no result: ATXN2 expr inh)
Cc1ccc2c(c1)sc1nc(-c3cc4ccccc4oc3=O)cn12	ATXN viability inconclusive
O=C(NCC1CCCN(C(=O)c2cscn2)C1)c1ccc(-c2ccccc2)cc1 (stereo unspecified)	TDP1 cell noCPT 21µM
O=C(CCl)N1c2ccccc2SCC1c1ccccc1 (stereo unspecified)	ATXN viability 20µM, TGFb SMAD3 inh inconclusive, TDP1 cell noCPT 3.3µM, TDP1 cell CPT 2.6µM, ATXN2 expr inh inconclusive
COc1ccccc1Oc1nc2c(C)cccn2c(=O)c1/C=C(\C#N)c1nc2ccccc2[nH]1	none
CC(=O)c1ccc(N2CCN(S(=O)(=O)c3csc(C(N)=O)c3)CC2)cc1	none
CCNS(=O)(=O)c1ccc(CCC(=O)Nc2cc(Cl)ccc2Oc2ccccc2)cc1	ATXN viability inconclusive, TGFb SMAD3 inh inconclusive, TDP1 cell noCPT inconclusive, TDP1 cell CPT inconclusive, ATXN2 expr inh inconclusive
Cc1ccc(S(=O)(=O)NCc2ccccc2)cc1C(=O)N(C)Cc1ccccc1F	TDP1 cell CPT inconclusive
COCCNC(=O)/C(C#N)=C/c1c(F)cccc1Cl	TDP1 cell noCPT 10µM, TDP1 cell CPT inconclusive

Bioassay records deposited in PubChem by National Center for Advancing Translational Sciences (NCATS).
